Only some compounds are listed: those with a hit (about 6.5% of all), similar ones and a draw of the others.
Marburg entry inh: inhibitors of Marburg virus binding or cell entry | Marburg virus pseudotyped entry inhibition, cell reporter | Potency, µM (titrated, usually from 37.8 µM), for inactives: top-dose activity change, negative = inhibition, hits mostly inhibitors | 300,000 compounds, 1.8% hits; calls by dose curve; tested in HEK293 cells; further: potency means the concentration at half of the fitted maximal effect
LASV entry inh: Lassa virus entry inhibition; Lassa virus pseudotype entry inhibition, cell reporter; Potency, µM (top dose mostly 37.9 µM), without a hit: at the highest dose activity change, negative = inhibition, most hits filed as inhibitors; 300,000 compounds, 1.2% hits; AID 540256; calls by dose curve; tested in HEK293 cells; further: potency means the concentration at half of the fitted maximal effect; nearly all actives have a fitted effect of over 50% in size
FMDV inh: antivirals against foot and mouth disease virus | Potency, µM (top dose mostly 57.9 µM), inactives show top-dose activity change, negative = inhibition, actives largely listed as inhibitors | FMDV antiviral cell-based qHTS | 410,000 compounds, 1.2% hits | AID 1159524; calls by dose curve; tested in HEK293T cells; further: read-out not given here; potency means the concentration at half of the fitted maximal effect; nearly all actives have a fitted effect of over 45% in size
Vaccinia Venus: inhibitors of vaccinia virus (Venus reporter); Vaccinia virus Venus reporter expression, fluorescence; Potency, µM (series often up to 36.5 µM), for inactives: top-dose activity change, negative = inhibition, hits mostly inhibitors; 330,000 compounds, 0.46% hits; calls by dose curve; tested in A549 cells; further: potency means the concentration at half of the fitted maximal effect; nearly all actives have a fitted effect of over 30% in size
Vaccinia mCherry: inhibitors of vaccinia virus infection (mCherry reporter signal). Potency, µM (titrated, usually from 36.5 µM), without a hit: at the highest dose activity change, negative = inhibition, most hits filed as inhibitors. AID 720579. 310,000 compounds, 0.63% hits. Vaccinia virus mCherry reporter infection, fluorescence; calls by dose curve; tested in A549 cells; further: potency means the concentration at half of the fitted maximal effect; nearly all actives have a fitted effect of over 35% in size
HCMV inh: human cytomegalovirus inhibition; AID 1259415; 410,000 compounds, 4.5% hits; activity change, negative = inhibition, % at 57.5 µM; HFF cells, HCMV-luciferase reporter, 72 h; hits give low values; in the data active means activity change below about -60%; inconclusive means no clear call, values can overlap the other calls; inactive means above about -39%
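Compounds were evaluated in HFFs infected with an HCMV luciferase reporter virus (MOI 1 PFU/cell). Luciferase in lysates collected 72 h post infection served as the replication measure.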
Starred values were filed as active, the others as inactive; i = inactive; u = inconclusive; x = no result shown; [ ] = remark or other dose. On the % scale 0 is the no-effect control and ±100 the full control effect.

SMILES | Marburg entry inh | LASV entry inh | FMDV inh | Vaccinia Venus | Vaccinia mCherry | HCMV inh
C[C@@H]1CC[C@H]2C(=O)O[C@@H](Cc3ccccc3)CN2[C@@H]1c1ccc(Br)cc1 | 7.1%[14.2 µM] | x | x | x | x | x
CN(C)c1ccc(/C=C/c2c3ccccc3cc[n+]2[O-])cc1 | x | x | x | 20.1% | -7.3% | x
COc1ccc(Oc2c(Cl)cnn(-c3ccc(Cl)c(Cl)c3)c2=O)cc1 | u | u | 28.2µM* | -28.8% | x | 28.2
COc1cccc(C=NNc2nnc(NN=Cc3cccc(OC)c3OC)c3ccccc23)c1OC | u | u | 20µM* | -5.1% | -5.4% | 122.4
CCCOc1ncnc2c1[nH]c1ccc(OC)cc12 | x | x | 16.5% | x | x | 68.0
Cc1cc(C)c(S(=O)(=O)N2CCN(CCN3C(=O)c4cccc5cccc(c45)C3=O)CC2)cc1[N+](=O)[O-] | 13.0% | -4.1% | x | x | x | x
Cc1ccc(S(=O)(=O)N2CCOCC2)cc1NC(=O)CNCc1cccnc1 | x | x | -23.5% | x | x | -6.5
Cc1ccccc1Nc1nc(N)nc(CCl)n1 | u | u | 10.9% | u | u | -100.6*
COc1cc(C(C(=O)NC2CCCCC2)N(Cc2cccs2)C(=O)Cc2c[nH]c3ccccc23)cc(OC)c1OC (centres undefined) | -32.5% | -17.2% | u | x | x | -79.2*
CCOC(=O)N=Nc1c2ccccc2c2nc3no[nH]c3nc12 | u | u | 2µM* | 0.501µM* | 0.501µM* | -100.1*
CC1=C/C(=N\NC(=S)Nc2cccnc2)CC(C)(C)C1 | -7.0%[46.1 µM] | -12.0% | 0.0% | -8.9% | 2.0% | -71.9*
CCC1(C2CCN(C(=O)c3cc4ccccc4o3)CC2)NC(=O)N(CCc2scnc2C)C1=O (centres undefined) | x | x | 14.2% | -10.0% | -17.8% | x
CCCCC(=NCCc1c(C)[nH]c2ccc(OC)cc12)C1=C(O)CC(c2ccccc2)CC1=O (centres undefined) | 7.94µM* | u | u | -24.4% | u | -27.2
COC(=O)c1ccccc1NC(=O)NC1CCC(C)CC1 (centres undefined) | x | x | 0.0% | -14.3% | -25.1% | -31.1
CCC(=O)Nc1ccc(C(=O)OCc2ccccc2)cc1 | u | 16.4%[46.1 µM] | 29.6% | -2.2% | -2.3% | -14.6
CCCNC(=O)CSc1nc2ccccc2nc1Cc1ccc(Cl)cc1 | x | 11.7%[46.1 µM] | 0.0% | -9.2% | -16.5% | 0.0
O=C(NCc1cccnc1)/C(=C/c1ccc(-c2cccc(C(F)(F)F)c2)o1)NC(=O)c1ccccc1 | u | u | -21.3% | -23.1% | -24.5% | -6.5
CN(C)c1ccc(C(=C2C=CC(=[N+](C)C)C=C2)c2ccc(N(C)C)cc2)cc1 | x | x | 17.8µM* | 10µM* | 234.8% | x
Cc1ccc(Sc2ncccc2C(=O)O)cc1C | -2.2% | 6.0% | u | 5.3% | -9.5% | -67.0*
COC(=O)N[C@H](c1ccccc1)C(C(=O)OC)C(=O)OC | 28.2%[14.2 µM] | x | x | x | x | x
CCCc1nc(SCC(=O)c2ccc(OC)cc2)c2ccccc2n1 | u | -19.5%[46.1 µM] | u | -20.5% | i | -83.0*
CC(C)OC(=O)CSc1nnc2c(n1)[nH]c1ccc(F)cc12 | -10.3% | u | u | x | x | -88.0*
Cc1cc(C)nc(N2CCC(C(=O)NCc3cccs3)CC2)n1 | -0.1% | -14.0%[14.3 µM] | 23.5% | -3.8% | -15.3% | -93.0*
COc1ccccc1NC(=O)CN1C(=O)C2(SCC(=O)N2c2ccc(C)c(C)c2)c2ccccc21 (centres undefined) | x | u | u | -16.6% | -24.9% | -71.9*
COC(=O)c1ccc(Nc2nccc3[nH]c(-c4cccc(C(F)(F)F)c4)cc23)cc1 | x | x | x | x | x | 4.1
SMILES | Marburg entry inh | LASV entry inh | FMDV inh | Vaccinia Venus | Vaccinia mCherry | HCMV inh
COC(=O)c1ccc(OCC2c3cc(OC)c(OC)cc3CCN2C(=O)c2ccc(OC)cc2)cc1 (centres undefined) | x | -29.9%[46.1 µM] | -16.1% | -6.8% | -5.3% | 12.0
COC(=O)c1ccc(-c2ccc(OC)c([C@H]3[C@H]4C=CC[C@@H](C)[C@@H]4C(=O)N3Cc3ccccc3)c2)cc1 | x | x | -27.8% | u | u | 9.0
CCn1cc(C(=O)NCCCOC)c(=O)c2cc(S(=O)(=O)N(C)C3CCCCC3)ccc21 | -13.2% | 6.0% | -18.7% | -6.4% | -17.2% | -36.4
CC1CN(S(=O)(=O)c2cc(C(=O)NCc3ccncc3)ccc2Cl)CC(C)O1 (centres undefined) | x | x | 2.2% | x | x | -18.8
Cc1cc(Cc2cc(C)c(O)c(CO)c2)cc(CO)c1O | u | u | -26.9% | -25.6% | 5.62µM* | 7.7
COc1cccc(C(=O)Oc2cc3c4c(c2)C(C)=CC(C)(C)N4C(=O)C3=O)c1 | u | u | x | -17.2% | i | -77.1*
CC(C)NC(=O)CSc1c2c(nc3ccccc13)CCCC2 | 11.6%[46.1 µM] | 1.2%[46.1 µM] | -28.7% | -16.7% | -8.2% | -71.8*
O=C(O)c1ccc(S(=O)(=O)c2ccc([N+](=O)[O-])cc2[N+](=O)[O-])cc1 | x | x | -28.6% | x | x | -22.1
COc1ccc(Nc2nc(N)nc(CCl)n2)cc1 | x | x | 45.3% | x | x | -97.5*
Cc1ccc(OCC(=O)NNC(=O)C2CCN(c3ncnc4sc(C)c(C)c34)CC2)cc1 | -2.1%[46.1 µM] | 24.1% | u | -15.9% | i | -22.7
N=c1c2c(n(Cc3ccc([N+](=O)[O-])cc3)c3c1CCC3)CCCC2 | u | -7.7% | 0.0% | -1.4% | -0.8% | -85.5*
O=C(c1cc2c(s1)-c1ccccc1S(=O)(=O)C2)N1CCN(Cc2ccccc2)CC1 | -1.8% | x | 20µM* | u | u | -73.8*
C=C(C)COc1ccc(-c2[nH]ncc2-c2ccccc2)c(O)c1 | u | 8.91µM* | u | u | x | u
O=C(NCCc1ccccc1)C(=O)NCC1OCCCN1S(=O)(=O)c1cccs1 (centres undefined) | x | x | -3.6% | x | x | -3.1
O=C1CC(c2ccccc2)Oc2cc(O)ccc21 (centres undefined) | 11.1%[46.1 µM] | 11.7%[46.1 µM] | 12.1% | -6.1% | -1.3% | -3.6
COc1ccccc1NCC(O)Cn1c2ccccc2c2ccccc21 (centres undefined) | -77.9% | u | u | x | x | -28.5
O=C(Nc1ccc2c(c1)OCCO2)C(C1CC1)N1CCN(c2ccc(C(F)(F)F)cn2)CC1 (centres undefined) | x | x | -6.7% | -0.5% | 8.4% | 22.2
Cc1cccc(-n2ncc3c2CCCC3NC(=O)C2(C(N)=O)CC2)c1C (centres undefined) | u | u | u | -15.8% | u | -39.9
Cc1ccc(Cl)cc1Nc1nc(-c2sc(NC(=O)C(C)(C)C)nc2C)cs1 | x | x | -21.5% | -13.1% | u | -72.9*
CCN1CCCC1CNC(=O)c1cnn(-c2nccc(-c3cc4ccccc4o3)n2)c1C (centres undefined) | x | x | 3.8% | -10.1% | -6.3% | x
Cc1c(C(=O)N(C)Cc2ccccc2)oc2c(Cl)cccc12 | -15.1%[46.1 µM] | -10.9%[46.1 µM] | 8.0% | 8.8% | -18.2% | 31.6
CNc1nc(NCc2ccco2)c2ccccc2n1 | x | x | x | u | -17.1% | x
COc1ccc(NC(=S)N2CCCC(c3nc4ccc(C)cc4[nH]3)C2)c(OC)c1 (centres undefined) | -9.4% | -10.3% | -5.5% | x | x | -87.1*
COc1cccc(NC(=O)NC2CCCc3ccccc32)c1 (centres undefined) | u | 0.6%[46.1 µM] | 5.8% | -17.4% | i | -66.8*

Compound activity (PubChem)
